Results on 52 molecules are retold here after ChEMBL document CHEMBL4513216, “Probing the Open Global Health Chemical Diversity Library for Multistage-Active Starting Points for Next-Generation Antimalarials” (ACS Infect Dis, 2020).

Among all 65,000 compounds or so, about 2,100 (3.2%) showed an effect of 50% or more. The median lay at about -52%. The list comes from a sample in which strong results are over-represented; it also holds similar structures and randomly drawn compounds.

For this experiment, the system named is Plasmodium falciparum. The experiment in a line: Screen against P. falciparum Asexual Blood Stage (ABS), at 5uM. The format is functional, Dd2. The following applies: tested at 5 uM.
Consider `O=C(c1c[nH]cn1)N1CCC(F)(F)C2(CCN(c3cnccn3)C2)C1` (configuration not stated), for which the INHIBITION is given as -94.9%.

For the molecule `O=C(CCSC1CCc2ccccc2NC1=O)NCCCO` (configuration not stated), the INHIBITION is -7.35%.

`CCN1CCCC(O)(c2nc(C)c(CCOc3ccccc3Cl)s2)CC1` (configuration not stated): the INHIBITION was 21%.

Take `Cc1nc(C)n(CC2CCCN2Cc2ncc(C(C)(C)C)o2)n1` (configuration not stated): the INHIBITION is 61.9%.

In the case of `C/C=C(\C)CN1C[C@H](NC(=O)CCOC)[C@@H](c2ccc(C)o2)C1`, the INHIBITION is recorded as -33.1%.

`Cc1cc(C(=O)NCc2ccnc(N3CCN(C)CC3)c2)sc1C`: the INHIBITION was -5.05%.

As for `COc1cc2c(cc1CN1C[C@@H](CN3CCOCC3)[C@@H](CO)C1)CCC2`, the INHIBITION came to 21.7%.

Turning to `CN(Cc1cccnc1)C1CCCN(Cc2noc(C3CC3)n2)C1` (configuration not stated), the INHIBITION is on record as 52.6%.

In the case of `O=C(CC1CCCC1)N1C[C@@H]2CCN(c3cccnc3)C[C@@H]2C1`, the INHIBITION is recorded as -58.1%.

As to `CCCc1nc(N2CCCN(c3ccncc3)CC2)c2cnn(C)c2n1`, the INHIBITION is 65%.

`CC(Nc1nc(-c2ccccc2)nc2c1CCNCC2)c1nccs1` (configuration not stated): the INHIBITION is on record as 52.7%.

Regarding `Cc1nc(C(=O)NC2CCN(CCOc3ccc(Br)cc3)CC2)cs1`, the INHIBITION is on record as 50%.

`c1cnnc(N2CCCC2CNCc2nc(-c3ccoc3)no2)c1` (configuration not stated): the INHIBITION is listed as 35.2%.

Turning to `CN1CCC(Oc2ccc(-n3ccnc3-c3nccn3C)cc2)CC1`, the INHIBITION was found to be -33.1%.

For the molecule `CCN(CC)c1ccc(NS(=O)(=O)c2cccnc2)cn1`, the INHIBITION stood at 59.3%.

Consider `COc1ncccc1CNC1CCc2c(ccc(=O)n2C)C1` (configuration not stated), for which the INHIBITION is -74.3%.

`Cc1cnc(C(=O)NC(CN2CCCC2=O)c2ccccc2)cn1` (configuration not stated): the INHIBITION amounted to 69.6%.

Take `O=C(NC1CC1)C1CCc2nnc(C3CC3)n21` (configuration not stated): the INHIBITION is on record as -100%.

As for `CN(C(=O)CN1CCCC1Cc1ccccc1)c1ccccc1` (configuration not stated), the INHIBITION is reported as 22.7%.

Turning to `CCOC(=O)C1CN(CC2CC2)Cc2ncn(CC)c21` (configuration not stated), the INHIBITION was 14%.

On to `O=C(CCN1CCCC1)N1CC[C@@H](c2ccc3ccccc3c2)[C@H](O)C1`, for which the INHIBITION was 65.1%.

In the case of `Cc1cc(CN2CCC(C3CCN(CC(C)C)CC3)C2)[nH]n1` (configuration not stated), the INHIBITION was found to be -10.5%.

As for `COC(=O)c1ccc(N2CCN(C(=O)c3cccnc3)C(C)C2)cc1` (configuration not stated), the INHIBITION stood at -5.1%.

As to `CC(NCC(=O)NCC(=O)Nc1ccc(F)cc1)c1cccs1` (configuration not stated), the INHIBITION was -69.5%.

For `O=C(c1cnccn1)N1CCC2(CC1)CCN(Cc1ccccn1)C2=O`, the INHIBITION was -85.2%.

For `Cc1oc(-c2cc(F)cc(F)c2)nc1CN1C[C@@H](C)NC[C@@H]1C`, the INHIBITION came out at 60.1%.

Regarding `CCc1nc(NCCCn2cccn2)c2c(n1)c(C)nn2CC`, the INHIBITION is -75.8%.

In the case of `CCS(=O)(=O)N[C@H]1CN(CC(C)(C)N2CCOCC2)C[C@@H]1C1CC1`, the INHIBITION is given as -11.1%.

Turning to `CC(C)C(=O)N1CCC([C@@H]2C[C@H](C(F)F)n3ncnc3N2)CC1`, the INHIBITION was 12.2%.

With `Cc1nc(C)n(CC2CCCN2CC(=O)Nc2ccncc2)n1` (configuration not stated), the INHIBITION is given as -153%.

As for `CCN1CCn2c(C)cnc2C12CCN(C(=O)N(C)C)CC2`, the INHIBITION is recorded as 53%.

Turning to `Cc1nc(OCC(=O)N2CCCC2)cc(-n2cccn2)n1`, the INHIBITION is reported as -111%.

With `Cc1nccn1CC1CCCN1S(=O)(=O)Cc1cccc(F)c1` (configuration not stated), the INHIBITION is listed as -54%.

Regarding `c1cncc(OC2CCN(CCn3cc4ccccc4n3)CC2)c1`, the INHIBITION is reported as -47.4%.

With `Cn1cnc2c1CCN(Cc1csc(-c3ccccc3)n1)C2`, the INHIBITION is on record as -10.7%.

With `CC1(C)CC(N(Cc2ccncc2)Cc2cccnc2)CC(C)(C)N1`, the INHIBITION was 25.7%.

For the molecule `CS(=O)(=O)C1CCN(S(=O)(=O)Cc2cccc(F)c2)CC1`, the INHIBITION was -89.8%.

With `O=C(CCc1ccsc1)N1CCCC(n2cncn2)C1` (configuration not stated), the INHIBITION is given as -152%.

Turning to `Cc1cnc2n(c1=O)CC(C(=O)NCc1ccccc1Cl)CS2` (configuration not stated), the INHIBITION is on record as -88.7%.

In the case of `Cc1ccc(S(=O)(=O)NCCc2cccnc2)cc1C`, the INHIBITION stood at -35.5%.

Turning to `Cc1cnc(C(=O)N(CCN(C)C)Cc2ccc(Cl)cc2)cn1`, the INHIBITION is -35.7%.

Consider `CC(C)(C)CC(=O)NCCn1nc(C2CCNC2)c2cccnc21` (configuration not stated), for which the INHIBITION is -134%.

Regarding `NC(CC1CCCC1)c1ccc(Oc2ccccc2)cc1` (configuration not stated), the INHIBITION was found to be 79.9%.

For `Cc1ccc(CN2CCOC3(CCCN(c4cccc(F)c4)C3)C2)o1` (configuration not stated), the INHIBITION turned out to be 51.6%.

Turning to `O=C(C[C@@H]1COC[C@H]2CN(CC3CCOCC3)C[C@@H]12)N1CCCCO1`, the INHIBITION is reported as -22.4%.

On to `CC(C)(CNC(=O)CCOc1cccc(F)c1)C(N)=O`, for which the INHIBITION is -172%.

For `CN1[C@@H]2CC[C@H]1CN(c1nc(-c3ccncc3)nc3c1cnn3C)CC2`, the INHIBITION is recorded as -86.6%.

In the case of `Cc1oc(C)c(C(=O)NCc2cccnc2N(C)C)c1C`, the INHIBITION is listed as -69.8%.

On to `CN(C)c1cc(C(=O)N2CCCCC2)ccn1`, for which the INHIBITION is -78.5%.

Turning to `Cc1ccnc(NC(=O)CCc2cnn(C)c2C)c1`, the INHIBITION is on record as -26.3%.

Turning to `OCC1CCN(Cc2cc3c(cc2Br)OCCO3)CC1`, the INHIBITION is -9.89%.

Turning to `CCS(=O)(=O)N1CCc2c(cccc2NC(=O)NCCO)C1`, the INHIBITION is recorded as -14.1%.
